# What was measured:
# Experiment in all cases: yeast three-hybrid, YBZ-1, SC-Leu-His + 0.5 mM 3-AT, 4 days
# Conditions in all cases: tags: N-Gal4 AD-HA kept; label: inside an RPR1-promoter hybrid RNA with tandem MS2 sites; ssRNA
# PUM1 PUF domain R5-PRG = PUM1 PUF domain R5-PRG (Homo sapiens, UniProt Q14671 828-1176, C1007P;Q1011G)
# Method in brief: (§1)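 The interaction score is the log change in variant frequency from input to selection. Scores were computed in log2 with a pseudocount of 1 for absent variants, using Illumina sequencing of PCR-amplified repeat regions. The input came from four days on SC-Leu and the selection from four days on SC-Leu-His + 0.5 mM 3-AT. The cells were strain YBZ-1 (LexA–MS2 coat fusion, HIS3 reporter) co-expressing Pumilio-1 PUF domain libraries and matching RNA elements from a centromeric plasmid.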
# PUM1 PUF domain R5-RRV = PUM1 PUF domain R5-RRV (Homo sapiens, UniProt Q14671 828-1176, C1007R;Q1011V)
# Method in brief: as §1
# PUM1 PUF domain R5-RHH = PUM1 PUF domain R5-RHH (Homo sapiens, UniProt Q14671 828-1176, C1007R;R1008H;Q1011H)
# Method in brief: as §1
# PUM1 PUF domain R5-SAP = PUM1 PUF domain R5-SAP (Homo sapiens, UniProt Q14671 828-1176, C1007S;R1008A;Q1011P)
# Method in brief: as §1
# PUM1 PUF domain R4-CFP = PUM1 PUF domain R4-CFP (Homo sapiens, UniProt Q14671 828-1176, N971C;H972F;Q975P)
# Method in brief: as §1
# PUM1 PUF domain R4-LNA = PUM1 PUF domain R4-LNA (Homo sapiens, UniProt Q14671 828-1176, N971L;H972N;Q975A)
# Method in brief: as §1
# PUM1 PUF domain R6-FWL = molecular target: T1, PUM1 PUF domain R6-FWL (Homo sapiens, UniProt Q14671 828-1176, N1043F;Y1044W;Q1047L)
# T1 sequence: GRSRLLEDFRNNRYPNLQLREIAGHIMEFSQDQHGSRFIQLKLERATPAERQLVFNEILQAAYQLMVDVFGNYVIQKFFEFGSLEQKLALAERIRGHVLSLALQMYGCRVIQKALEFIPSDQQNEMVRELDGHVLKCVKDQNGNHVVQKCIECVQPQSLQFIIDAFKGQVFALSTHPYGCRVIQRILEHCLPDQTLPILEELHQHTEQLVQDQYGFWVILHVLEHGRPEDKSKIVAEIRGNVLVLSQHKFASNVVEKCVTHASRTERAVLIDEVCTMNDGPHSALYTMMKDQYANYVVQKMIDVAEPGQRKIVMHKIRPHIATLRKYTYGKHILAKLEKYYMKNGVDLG
# Method in brief: as §1
# PUM1 PUF domain R1-KLM = PUM1 PUF domain R1-KLM (Homo sapiens, UniProt Q14671 828-1176, S863K;R864L;Q867M)
# Method in brief: as §1
# PUM1 PUF domain R5-KSL = PUM1 PUF domain R5-KSL (Homo sapiens, UniProt Q14671 828-1176, C1007K;R1008S;Q1011L)
# Method in brief: as §1
# PUM1 PUF domain R7-GRR = PUM1 PUF domain R7-GRR (Homo sapiens, UniProt Q14671 828-1176, S1079G;N1080R;E1083R)
# Method in brief: as §1
# PUM1 PUF domain R5-KPL = PUM1 PUF domain R5-KPL (Homo sapiens, UniProt Q14671 828-1176, C1007K;R1008P;Q1011L)
# Method in brief: as §1
# PUM1 PUF domain R3-VWF = PUM1 PUF domain R3-VWF (Homo sapiens, UniProt Q14671 828-1176, C935V;R936W;Q939F)
# Method in brief: as §1
# Sequence of PUM1 PUF domain R5-RRV (Q14671 828-1176 C1007R/Q1011V): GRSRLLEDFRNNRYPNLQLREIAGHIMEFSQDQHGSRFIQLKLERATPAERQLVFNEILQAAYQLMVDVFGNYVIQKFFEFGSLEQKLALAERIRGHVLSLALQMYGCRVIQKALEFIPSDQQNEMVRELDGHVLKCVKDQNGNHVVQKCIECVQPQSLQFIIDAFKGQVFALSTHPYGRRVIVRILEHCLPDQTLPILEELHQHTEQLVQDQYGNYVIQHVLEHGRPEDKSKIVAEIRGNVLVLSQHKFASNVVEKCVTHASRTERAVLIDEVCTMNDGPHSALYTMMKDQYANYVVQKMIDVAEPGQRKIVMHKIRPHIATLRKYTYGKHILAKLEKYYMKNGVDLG
# Sequence of PUM1 PUF domain R5-PRG (Q14671 828-1176 C1007P/Q1011G): as the sequence (Q14671 828-1176 C1007R/Q1011V) above, with R180P, V184G counted along it
# Sequence of PUM1 PUF domain R5-KSL (Q14671 828-1176 C1007K/R1008S/Q1011L): as the sequence (Q14671 828-1176 C1007R/Q1011V) above, with R180K, R181S, V184L counted along it
# Sequence of PUM1 PUF domain R1-KLM (Q14671 828-1176 S863K/R864L/Q867M): as the sequence (Q14671 828-1176 C1007R/Q1011V) above, with S36K, R37L, Q40M, R180C, V184Q counted along it
# Sequence of PUM1 PUF domain R5-SAP (Q14671 828-1176 C1007S/R1008A/Q1011P): as the sequence (Q14671 828-1176 C1007R/Q1011V) above, with R180S, R181A, V184P counted along it
# Sequence of PUM1 PUF domain R5-RHH (Q14671 828-1176 C1007R/R1008H/Q1011H): as the sequence (Q14671 828-1176 C1007R/Q1011V) above, with R181H, V184H counted along it
# Sequence of PUM1 PUF domain R5-KPL (Q14671 828-1176 C1007K/R1008P/Q1011L): as the sequence (Q14671 828-1176 C1007R/Q1011V) above, with R180K, R181P, V184L counted along it
sequence,measurement,setting,value
GGCUAGAACUAGUGGAUCCCCCGGCGCCCGGCGGCUCGAGCCCGGGUAAGUGUGAAUAGUCUGCAUGCCGCCGGGCGCCAUGCCUGCAGGUCGACUCUAGAAAACAUG,binding signal,PUM1 PUF domain R5-PRG,2.67 log2 enrichment (interaction score)
same,binding signal,PUM1 PUF domain R5-RRV,1.41 log2 enrichment (interaction score)
same,binding signal,PUM1 PUF domain R5-RHH,3.25 log2 enrichment (interaction score)
same,binding signal,PUM1 PUF domain R5-SAP,3.23 log2 enrichment (interaction score)
GGCUAGAACUAGUGGAUCCCCCGGCGCCCGGCGGCUCGAGCCCGGGUAAGUGUAUAUAGUCUGCAUGCCGCCGGGCGCCAUGCCUGCAGGUCGACUCUAGAAAACAUG,binding signal,PUM1 PUF domain R4-CFP,6.56 log2 enrichment (interaction score)
same,binding signal,PUM1 PUF domain R4-LNA,2.84 log2 enrichment (interaction score)
GGCUAGAACUAGUGGAUCCCCCGGCGCCCGGCGGCUCGAGCCCGGGUAAGUGAAAAUAGUCUGCAUGCCGCCGGGCGCCAUGCCUGCAGGUCGACUCUAGAAAACAUG,binding signal,PUM1 PUF domain R6-FWL,5.88 log2 enrichment (interaction score)
GGCUAGAACUAGUGGAUCCCCCGGCGCCCGGCGGCUCGAGCCCGGGUAAGUGUAAAUGGUCUGCAUGCCGCCGGGCGCCAUGCCUGCAGGUCGACUCUAGAAAACAUG,binding signal,PUM1 PUF domain R1-KLM,0.59 log2 enrichment (interaction score)
GGCUAGAACUAGUGGAUCCCCCGGCGCCCGGCGGCUCGAGCCCGGGUAAGUGUUAAUAGUCUGCAUGCCGCCGGGCGCCAUGCCUGCAGGUCGACUCUAGAAAACAUG,binding signal,PUM1 PUF domain R5-KSL,3.78 log2 enrichment (interaction score)
same,binding signal,PUM1 PUF domain R5-PRG,3.9 log2 enrichment (interaction score)
same,binding signal,PUM1 PUF domain R5-RRV,4.92 log2 enrichment (interaction score)
GGCUAGAACUAGUGGAUCCCCCGGCGCCCGGCGGCUCGAGCCCGGGUAAGUCUAAAUAGUCUGCAUGCCGCCGGGCGCCAUGCCUGCAGGUCGACUCUAGAAAACAUG,binding signal,PUM1 PUF domain R7-GRR,2.81 log2 enrichment (interaction score)
GGCUAGAACUAGUGGAUCCCCCGGCGCCCGGCGGCUCGAGCCCGGGUAAGUGUCAAUAGUCUGCAUGCCGCCGGGCGCCAUGCCUGCAGGUCGACUCUAGAAAACAUG,binding signal,PUM1 PUF domain R5-KPL,4.18 log2 enrichment (interaction score)
same,binding signal,PUM1 PUF domain R5-KSL,3.79 log2 enrichment (interaction score)
same,binding signal,PUM1 PUF domain R5-PRG,1.67 log2 enrichment (interaction score)
same,binding signal,PUM1 PUF domain R5-RRV,4.84 log2 enrichment (interaction score)
GGCUAGAACUAGUGGAUCCCCCGGCGCCCGGCGGCUCGAGCCCGGGUAAGUGUAAGUAGUCUGCAUGCCGCCGGGCGCCAUGCCUGCAGGUCGACUCUAGAAAACAUG,binding signal,PUM1 PUF domain R3-VWF,2.09 log2 enrichment (interaction score)

# From paper PMC8384837, “Expanding the binding specificity for RNA recognition by a PUF domain”
